Among the data in ChEMBL document CHEMBL1961873, “Compounds: GSK PKIS; Assays: Nanosyn kinase panel” (2012) are inhibition values, retold here.

The target of experiment [1] is Tyrosine-protein kinase SYK (Homo sapiens) (UniProt P43405). The note with it: at 1 µM.
The target of experiment [2] is T1, Tyrosine-protein kinase Tec (Homo sapiens) (UniProt P42680).
T1 sequence (whole entry): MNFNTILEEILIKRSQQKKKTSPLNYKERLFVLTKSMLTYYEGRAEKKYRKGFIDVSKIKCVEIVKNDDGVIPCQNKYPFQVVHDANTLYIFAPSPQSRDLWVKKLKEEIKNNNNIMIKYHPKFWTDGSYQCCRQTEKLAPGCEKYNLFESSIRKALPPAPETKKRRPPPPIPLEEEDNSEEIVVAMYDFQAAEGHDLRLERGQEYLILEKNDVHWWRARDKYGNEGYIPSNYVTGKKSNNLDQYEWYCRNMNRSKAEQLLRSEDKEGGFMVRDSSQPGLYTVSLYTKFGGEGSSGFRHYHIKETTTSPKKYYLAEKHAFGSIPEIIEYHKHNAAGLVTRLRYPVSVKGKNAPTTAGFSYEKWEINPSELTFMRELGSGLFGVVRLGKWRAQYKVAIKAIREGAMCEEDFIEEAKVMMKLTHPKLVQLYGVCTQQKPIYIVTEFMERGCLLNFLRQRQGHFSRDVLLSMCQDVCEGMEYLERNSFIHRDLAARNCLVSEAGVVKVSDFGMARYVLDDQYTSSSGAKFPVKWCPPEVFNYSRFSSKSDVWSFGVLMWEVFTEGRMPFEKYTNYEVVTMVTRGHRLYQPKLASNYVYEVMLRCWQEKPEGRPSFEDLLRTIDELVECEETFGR
The note with it: at 0.1 µM.

Experiment [3] deals with T1, Tyrosine-protein kinase Tec (Homo sapiens). Conditions: at 1 µM.
Experiment [4] addresses Angiopoietin-1 receptor (Homo sapiens) (UniProt Q02763). Conditions: at 0.1 µM.
Experiment [5] shares this target. Conditions: at 1 µM.
For experiment [6], the target named is T2, Non-receptor tyrosine-protein kinase TNK1 (Homo sapiens) (UniProt Q13470).
T2 sequence (whole entry): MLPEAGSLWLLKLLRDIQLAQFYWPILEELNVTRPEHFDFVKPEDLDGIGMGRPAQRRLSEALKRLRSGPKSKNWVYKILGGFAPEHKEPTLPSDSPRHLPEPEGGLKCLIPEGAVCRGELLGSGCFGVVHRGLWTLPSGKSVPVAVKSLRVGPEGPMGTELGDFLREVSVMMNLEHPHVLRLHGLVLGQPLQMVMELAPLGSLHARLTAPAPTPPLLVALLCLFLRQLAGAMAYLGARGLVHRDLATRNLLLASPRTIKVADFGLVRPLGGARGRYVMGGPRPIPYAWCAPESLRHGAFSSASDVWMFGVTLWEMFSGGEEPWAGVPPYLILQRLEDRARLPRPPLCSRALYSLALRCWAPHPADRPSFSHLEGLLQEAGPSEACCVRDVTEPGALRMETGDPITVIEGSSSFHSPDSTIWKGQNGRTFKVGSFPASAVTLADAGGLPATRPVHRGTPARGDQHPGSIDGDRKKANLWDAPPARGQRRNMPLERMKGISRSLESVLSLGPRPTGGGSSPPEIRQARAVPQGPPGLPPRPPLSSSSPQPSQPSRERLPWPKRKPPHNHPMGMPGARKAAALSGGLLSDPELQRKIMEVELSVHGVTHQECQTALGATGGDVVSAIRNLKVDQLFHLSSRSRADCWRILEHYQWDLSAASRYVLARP
Conditions: at 0.1 µM.

Experiment [7] addresses T2, Non-receptor tyrosine-protein kinase TNK1 (Homo sapiens). Conditions: at 1 µM.
Experiment [8] concerns the target Activated CDC42 kinase 1 (Homo sapiens) (UniProt Q07912). The note with it: at 0.1 µM.
The target is the same in experiment [9]. The note with it: at 1 µM.
The target of experiment [10] is High affinity nerve growth factor receptor (Homo sapiens) (UniProt P04629). The note with it: at 0.1 µM.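 Further: each value is a mean of replicate percent inhibition readings against TRKA kinase.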
Sequence of High affinity nerve growth factor receptor (Homo sapiens) (P04629 33-796 limits assumed): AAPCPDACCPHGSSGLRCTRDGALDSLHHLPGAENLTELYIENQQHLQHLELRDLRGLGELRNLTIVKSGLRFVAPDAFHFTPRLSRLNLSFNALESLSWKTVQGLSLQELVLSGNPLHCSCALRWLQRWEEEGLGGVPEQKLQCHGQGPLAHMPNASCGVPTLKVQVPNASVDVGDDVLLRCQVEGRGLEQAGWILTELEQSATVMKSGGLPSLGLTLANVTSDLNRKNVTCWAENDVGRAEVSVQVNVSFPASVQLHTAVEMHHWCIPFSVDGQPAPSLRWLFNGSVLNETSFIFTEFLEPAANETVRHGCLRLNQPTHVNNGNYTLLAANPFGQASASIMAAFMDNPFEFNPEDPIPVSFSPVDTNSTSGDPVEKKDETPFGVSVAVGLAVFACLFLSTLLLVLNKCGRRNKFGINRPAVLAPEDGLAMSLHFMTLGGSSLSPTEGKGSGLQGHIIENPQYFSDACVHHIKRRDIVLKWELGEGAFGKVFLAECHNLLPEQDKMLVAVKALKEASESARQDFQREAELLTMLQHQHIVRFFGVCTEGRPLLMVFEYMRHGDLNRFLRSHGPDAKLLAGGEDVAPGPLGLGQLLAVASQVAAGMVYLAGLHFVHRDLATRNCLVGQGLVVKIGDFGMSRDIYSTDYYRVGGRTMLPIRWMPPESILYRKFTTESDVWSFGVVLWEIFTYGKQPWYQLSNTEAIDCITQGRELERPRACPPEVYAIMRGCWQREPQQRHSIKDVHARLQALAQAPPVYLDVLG

The inhibition is the drop in the measured response relative to a control, in per cent.

Sequence of Angiopoietin-1 receptor (Homo sapiens) (Q02763 whole entry): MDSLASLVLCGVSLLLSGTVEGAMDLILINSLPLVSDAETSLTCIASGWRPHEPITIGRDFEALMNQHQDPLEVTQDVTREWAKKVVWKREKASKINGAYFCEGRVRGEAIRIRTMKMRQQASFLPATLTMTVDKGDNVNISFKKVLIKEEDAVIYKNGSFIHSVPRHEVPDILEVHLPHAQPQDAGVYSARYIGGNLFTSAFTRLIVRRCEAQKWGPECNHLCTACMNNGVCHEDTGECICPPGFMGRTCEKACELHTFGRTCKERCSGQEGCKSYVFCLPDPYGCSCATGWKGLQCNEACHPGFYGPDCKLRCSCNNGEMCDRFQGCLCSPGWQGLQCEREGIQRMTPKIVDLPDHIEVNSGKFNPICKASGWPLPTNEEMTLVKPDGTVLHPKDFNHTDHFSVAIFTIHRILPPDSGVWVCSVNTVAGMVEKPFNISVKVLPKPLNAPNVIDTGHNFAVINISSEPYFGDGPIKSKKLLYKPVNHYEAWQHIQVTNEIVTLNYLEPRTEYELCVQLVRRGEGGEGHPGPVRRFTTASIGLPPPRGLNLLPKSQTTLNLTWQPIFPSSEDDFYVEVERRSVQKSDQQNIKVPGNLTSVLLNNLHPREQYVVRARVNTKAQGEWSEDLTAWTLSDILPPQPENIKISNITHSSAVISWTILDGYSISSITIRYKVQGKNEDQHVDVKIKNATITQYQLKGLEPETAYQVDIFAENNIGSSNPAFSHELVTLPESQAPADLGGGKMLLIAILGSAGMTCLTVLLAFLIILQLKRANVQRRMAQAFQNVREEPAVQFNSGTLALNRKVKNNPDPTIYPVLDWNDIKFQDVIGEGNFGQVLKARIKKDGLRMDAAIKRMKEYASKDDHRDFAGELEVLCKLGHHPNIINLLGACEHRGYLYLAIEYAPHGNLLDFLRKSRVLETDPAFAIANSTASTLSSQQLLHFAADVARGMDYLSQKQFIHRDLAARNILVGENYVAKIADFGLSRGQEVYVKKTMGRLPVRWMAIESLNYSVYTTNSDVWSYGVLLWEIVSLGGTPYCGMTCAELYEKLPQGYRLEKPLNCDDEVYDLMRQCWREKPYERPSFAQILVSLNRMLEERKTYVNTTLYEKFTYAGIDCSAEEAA
Sequence of Activated CDC42 kinase 1 (Homo sapiens) (Q07912 whole entry, looked up): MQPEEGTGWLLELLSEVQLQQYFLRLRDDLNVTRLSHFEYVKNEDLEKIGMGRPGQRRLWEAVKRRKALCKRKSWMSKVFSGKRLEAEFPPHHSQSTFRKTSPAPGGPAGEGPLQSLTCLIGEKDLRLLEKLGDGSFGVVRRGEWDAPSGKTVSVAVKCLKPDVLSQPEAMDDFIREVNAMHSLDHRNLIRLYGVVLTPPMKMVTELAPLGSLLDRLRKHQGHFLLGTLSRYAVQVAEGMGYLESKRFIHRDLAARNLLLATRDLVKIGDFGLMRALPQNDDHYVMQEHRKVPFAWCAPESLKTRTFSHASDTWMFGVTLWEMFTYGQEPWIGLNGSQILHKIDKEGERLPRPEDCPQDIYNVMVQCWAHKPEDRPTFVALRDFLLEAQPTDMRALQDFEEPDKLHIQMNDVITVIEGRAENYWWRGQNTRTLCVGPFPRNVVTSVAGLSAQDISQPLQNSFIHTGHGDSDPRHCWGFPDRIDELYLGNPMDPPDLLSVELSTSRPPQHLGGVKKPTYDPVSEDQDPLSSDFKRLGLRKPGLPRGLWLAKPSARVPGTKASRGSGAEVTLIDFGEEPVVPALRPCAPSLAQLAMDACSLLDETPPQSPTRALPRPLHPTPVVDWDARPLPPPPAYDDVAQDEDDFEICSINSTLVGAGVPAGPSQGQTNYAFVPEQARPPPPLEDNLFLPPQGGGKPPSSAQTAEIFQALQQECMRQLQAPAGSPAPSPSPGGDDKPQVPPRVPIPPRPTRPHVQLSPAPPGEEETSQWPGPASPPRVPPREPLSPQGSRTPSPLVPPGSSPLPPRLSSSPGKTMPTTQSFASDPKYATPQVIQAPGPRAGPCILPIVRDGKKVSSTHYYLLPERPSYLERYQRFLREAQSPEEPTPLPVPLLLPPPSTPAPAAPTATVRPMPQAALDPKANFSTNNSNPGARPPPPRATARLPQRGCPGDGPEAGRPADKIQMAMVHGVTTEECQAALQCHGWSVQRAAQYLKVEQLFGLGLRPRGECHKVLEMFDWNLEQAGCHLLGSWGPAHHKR

Regarding `CN(C)CCCn1c(-c2nonc2N)nc2cnccc21`, the inhibition in experiment [1] came to 0.37%; in [2] it was 4%; in experiment [3], 4.06%; in experiment [4] it was 0.92%; in experiment [5], 1.59%; in experiment [6], 1.08%. Moreover, the inhibition in [7] was -3.93%; in experiment [8], 0.54%; in experiment [9], 0.77%; in experiment [10], 1.3%.

As to `NS(=O)(=O)c1cccc(Nc2cc(-c3ccc(F)cc3)n[nH]2)c1`, the inhibition was -1% in [1]; 3.27% in experiment [2]; 6.08% in [3]; 0.52% in experiment [4]; 4.79% in experiment [5]; 2.68% in experiment [6]. The inhibition in experiment [7] turned out to be 16.2%; in experiment [8] it was 0.5%; in [9], 2.57%; in [10], 2.83%.

Turning to `Cc1ccc(Nc2ccnc(Nc3cccc(C(N)=O)c3)n2)cc1O`, the inhibition in experiment [1] turned out to be 14.2%; in experiment [2], 18%; in experiment [3] it was 57.1%; in experiment [4] it was 4.56%; in experiment [5] it was 39.7%; in experiment [6] it was 8.82%. Further, the inhibition in [7] came to 52.1%; in [8], 3.73%; in experiment [9] it was 28.8%; in [10], 4.38%.

Take `[O-][S+]1CCN(Cc2ccc(-c3ccc4ncnc(Nc5ccc(OCc6ccccc6)c(Cl)c5)c4c3)o2)CC1`: the inhibition in experiment [1] was 0%; in experiment [2], -0.94%; in [3], 1.06%; in [4], 0.37%; in experiment [5], 1.08%; in [6], -0.33%. Further, the inhibition in experiment [7] was 9.61%; in experiment [8], 0.09%; in experiment [9] it was -0.42%; in experiment [10], 1.88%.

As to `COc1cc(Nc2nccc(-c3cnn4ncccc34)n2)cc(OC)c1`, the inhibition in experiment [1] stood at 61.2%; in experiment [2], 9.2%; in [3], 42.9%; in experiment [4], 7.05%; in experiment [5] it was 39.6%; in experiment [6], 26.8%. Moreover, the inhibition in experiment [7] amounted to 64.4%; in [8], 3.06%; in experiment [9], 35.6%; in experiment [10] it was 0.98%.

As to `FC(F)(F)c1ccc(-c2nn3ncccc3c2-c2ccnc(Nc3ccc4c(c3)OCCO4)n2)cc1`, the inhibition was determined as 0.25% in experiment [1]; 3.97% in experiment [2]; 5.21% in [3]; 9.11% in [4]; 33.8% in [5]; 6.18% in experiment [6]. The inhibition in [7] was 22.2%; in experiment [8] it was 6.74%; in [9] it was 8.14%; in experiment [10], -1.21%.

For the molecule `COc1cc2ncnc(Nc3ccc(C)c(O)c3)c2cc1OC`, the inhibition in experiment [1] is 0.27%; in [2], 11.1%; in experiment [3], 36.6%; in experiment [4] it was 3.58%; in [5], 17.7%; in [6], 5.34%. Further, the inhibition in [7] was determined as 23.8%; in experiment [8] it was 1.4%; in [9], 5.7%; in [10] it was 1.85%.

In the case of `COC(=O)c1cncc(/C=C/c2c(C)cc(O)cc2C)c1`, the inhibition in [1] was -1.42%; in experiment [2], 6.12%; in [3], 20.5%; in experiment [4] it was 1%; in experiment [5] it was 1.3%; in [6], 4.05%. For the same molecule, the inhibition is 20% in experiment [7], 1.2% in [8], 5.39% in experiment [9] and 2.21% in experiment [10].

Turning to `NS(=O)(=O)c1ccc(NC=C2C(=O)Nc3ccc4ncsc4c32)cc1`, the inhibition worked out at 3.68% in experiment [1]; 5.73% in experiment [2]; 22.4% in experiment [3]; 1.88% in experiment [4]; 19.6% in experiment [5]; 15.6% in experiment [6]. Besides, the inhibition in experiment [7] was 53.1%; in experiment [8], 1.41%; in experiment [9] it was 9.93%; in experiment [10] it was 15.9%.

On to `c1ccc(Nc2ncc(-c3ccccc3)o2)cc1`, for which the inhibition turned out to be 3.14% in experiment [1]; 4.25% in experiment [2]; 8.61% in experiment [3]; 3.52% in experiment [4]; 3.99% in experiment [5]; 5.05% in experiment [6]. Also, the inhibition in experiment [7] amounted to 9.74%; in experiment [8], 1.38%; in [9], 0.93%; in experiment [10], 0.26%.

For `C[C@@H](Oc1cc(-n2cnc3ccc(OC[C@@H](O)CO)cc32)sc1C(N)=O)c1ccccc1Cl`, the inhibition in [1] was 0.64%; in [2] it was -0.35%; in experiment [3] it was -0.09%; in experiment [4] it was 2.55%; in [5] it was 14.6%; in experiment [6], -0.47%. The inhibition was 18.2% in [7], -0.26% in experiment [8], 2.04% in experiment [9] and 0.33% in experiment [10].

Consider `CCCN1CCCC(c2ccc(Nc3nc(Nc4cc(F)ccc4C(N)=O)c4cc[nH]c4n3)c(OC)c2)C1` (stereo not given), for which the inhibition is 75.8% in [1]; 4.67% in [2]; 9.82% in [3]; 4% in experiment [4]; 4.28% in experiment [5]; 41.2% in experiment [6]. The inhibition in experiment [7] was 81%; in experiment [8], 5.79%; in experiment [9], 41.1%; in experiment [10] it was 3.35%.

Turning to `CC(C)c1ccc2c(c1)NC(=O)/C2=N/Nc1ccc(S(N)(=O)=O)cc1`, the inhibition in [1] is 1.53%; in experiment [2], 1.22%; in [3], 3.98%; in [4] it was 1.55%; in experiment [5] it was 3.02%; in experiment [6] it was 2.2%. The inhibition in experiment [7] was 9.9%; in [8], 0.13%; in experiment [9] it was 4.69%; in [10], 3.96%.

For `Cc1nc(-c2ccccc2)n2nc(NCCCN3CCOCC3)ncc12`, the inhibition in experiment [1] came to 3.52%; in experiment [2] it was 2.69%; in [3], 3.32%; in experiment [4] it was 4.19%; in experiment [5], 5.74%; in [6], 1.98%. For the same molecule, the inhibition turned out to be 2.53% in experiment [7], 0.58% in experiment [8], 1.15% in [9] and 0.31% in experiment [10].

For the molecule `ON=C1CCc2cc(-c3nc(C4CCNCC4)[nH]c3-c3ccncc3)ccc21`, the inhibition was 0.36% in experiment [1]; 1.46% in [2]; 2.88% in experiment [3]; 1.37% in experiment [4]; 1.77% in [5]; -4.28% in [6]. The inhibition in [7] was -5.17%; in experiment [8] it was -0.93%; in experiment [9], -2.5%; in [10], -3.45%.

For `NC(=O)c1sc(-n2cnc3ccccc32)cc1OCc1ccccc1Br`, the inhibition in experiment [1] was -0.37%; in experiment [2], 4.6%; in experiment [3], 4.76%; in experiment [4], 2%; in [5], 6.42%; in experiment [6] it was 2.8%. The inhibition stood at 18.9% in [7], 0.68% in experiment [8], 1.87% in experiment [9] and 1.54% in [10].

On to `NS(=O)(=O)c1ccc(Nc2cc(-c3cccc(O)c3)n[nH]2)cc1`, for which the inhibition in experiment [1] is -0.51%; in experiment [2], 5.22%; in [3], 5.56%; in experiment [4], 4.05%; in experiment [5], 3.13%; in [6] it was 4.11%. Further, the inhibition in experiment [7] turned out to be 7.43%; in experiment [8] it was 1.36%; in [9] it was 2.01%; in experiment [10], 4.76%.
